# Assay outcomes as filed in PubChem.
# A selection: hits, their analogues and other compounds. The true share with any hit is near 8.1%.
# Shh pathway inh – Sonic Hedgehog pathway inhibition; inhibition, % (no concentration beside the values); 22,000 compounds, 2.1% hits; Shh-LIGHT2 Gli-luciferase reporter, 30 h; AID 2313;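 active means mean inhibition across valid replicates above about 65%, limit read from the data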;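 further: pathway switched on by Shh-conditioned medium diluted 1 in 25 in low serum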
# MITF inh – MITF inhibition; inhibition, % (no concentration beside the values); 37,000 compounds, 0.28% hits; TRPM1 promoter luciferase, luminescence, 24 h; in the data active means inhibition above about 85%;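 further: human melanocyte line stably carrying TRPM1 promoter luciferase reporter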
# NOMO-1 viab – STK33 inhibitor candidate reducing NOMO-1 cell viability; 37,000 compounds, 7.5% hits; inhibition, % (no concentration beside the values); NOMO-1 AML viability, CellTiter-Glo luminescence, 72 h; in the data active means inhibition above about 80%
# Numbers without * were called inactive; ? = inconclusive; · = no result given; ! = a repeat was not active.
SMILES,Shh pathway inh,MITF inh,NOMO-1 viab
COC(=O)CNC(=O)c1cn(-c2ccccc2)nc1-c1ccccc1,·,-75,43
C[C@H]1CN([C@@H](C)CO)C(=O)Cc2cc(NC(=O)Nc3ccccc3)ccc2O[C@H]1CN(C)Cc1ccc(Cl)c(Cl)c1,-21,-3,104*
O=C(CNS(=O)(=O)c1ccccc1)Nc1cccc(F)c1,·,-28,-2
COc1ccc(NC(=O)CSc2nc3c(c(C(F)(F)F)n2)CCCC3)c([N+](=O)[O-])c1,·,21,13
Cc1cc(C)c2c3c1C1C=CCC1CN3C(C(=O)O)C1CC=CC21 (stereo not given),40,9,115*
COC(=O)c1cccc(NC(=O)CN(c2ccc(Cl)c(C(F)(F)F)c2)S(C)(=O)=O)c1C,·,-22,142*
COC(=O)C(NC(=O)c1ccc([N+](=O)[O-])o1)C(C)C (stereo not given),·,-9,113*
CN(c1ccccc1C(=O)Nc1ccccc1C(=O)N1CCOCC1)S(C)(=O)=O,·,-1,1
Cc1cc(Cl)ccc1NC(=O)CSc1nnc(-c2cccs2)n1-c1ccccc1,·,13,50
C[C@@H]1CCCCO[C@H](CN(C)S(=O)(=O)c2cccs2)[C@@H](C)CN([C@H](C)CO)C(=O)c2cc(NC(=O)Nc3ccc(C(F)(F)F)cc3)ccc2O1,-36,10,90*
COc1ccc(CCN2CCC(Nc3nc4ccccc4n3Cc3ccc(F)cc3)CC2)cc1,40,-10,114*
COc1ccc(S(=O)(=O)Nc2cccc3c2O[C@H](CN(C)Cc2ccc(C(F)(F)F)cc2)[C@H](C)CN([C@@H](C)CO)C3=O)cc1,18,-11,20
CCOC(=O)c1oc2ccccc2c1CO,97*,27,26
COc1ccc2c(c1)c(/C=C/c1nc3ccc(I)cc3c(=O)n1CCCO)c(C)n2C,·,-4,-6
C=CCn1c(=O)c2c(C)c(C)sc2n2c(Nc3ccc(C(=O)OCC)cc3)nnc12,23,0,29
CN(C)C(=O)C(CCN1CCC(O)(c2ccc(Cl)cc2)CC1)(c1ccccc1)c1ccccc1,58,-6,138*!
C=C(C(=O)O)[C@@H]1CC[C@@]2(C)CC(=O)C=C(C)C2C1 (stereo not given in full),14,-2,14
O=S(=O)(CCSc1ccccc1)c1ccccc1,-22,-14,17
C[C@@H]1CN([C@H](C)CO)C(=O)c2cc(NS(=O)(=O)c3ccccc3)ccc2O[C@H]1CN(C)CC1CCCCC1,4,-7,22
O=C(COc1ccc(Cl)cc1Cl)Nc1cccc(-c2nnc(-c3ccccc3)o2)c1,·,-55,114*
C[C@H]1CN([C@@H](C)CO)C(=O)c2cc(NS(=O)(=O)c3ccc(F)cc3)ccc2O[C@H]1CN(C)Cc1ccc(C(=O)Nc2ccccc2N)cc1,·,-10,?
C[C@H]1CN([C@@H](C)CO)C(=O)c2cc(NC(=O)Nc3ccc4c(c3)OCO4)ccc2O[C@@H]1CN(C)Cc1ccc(C(F)(F)F)cc1,4,7,11
C=C1CC[C@@H](O)[C@]2(C)C[C@H]3OC(=O)C(=C)[C@H]3CC12 (stereo not given in full),30,38,104*
C=C1C(=O)O[C@@H]2/C=C(/CO[C@@H]3O[C@H](CO)[C@@H](O)[C@H](O)[C@H]3O)CC/C=C3\C[C@H](OC3=O)[C@@H]12,-7,-22,-7
COc1ccc(NC(=O)c2ccco2)cc1NC(=S)NC(=O)c1cc2ccccc2o1,·,33,23
SMILES,Shh pathway inh,MITF inh,NOMO-1 viab
COc1ccc(C2C(C(=O)c3ccco3)C(=O)C(=O)N2CCN(C)C)cc1OC (stereo not given),·,-27,-24
C[C@]12CCC3c4ccc(OS(=O)(=O)O)cc4CCC3C1CCC2=O (stereo not given in full),-24,0,-15
COc1ccccc1-n1c(SCC(=O)c2ccc(Cl)cc2)nc2ccccc2c1=O,·,27,25
NC(=O)CSc1nnc(-c2ccccc2O)n1-c1ccccc1,·,-14,2
C=C1C(=O)OC2CC3(C)CCC=C(CO)C3CC12 (stereo not given),28,·,·
Cc1ccc(-n2nc3cc(C)c(NC(=O)COc4cccc(C)c4)cc3n2)cc1,·,-63,13
CCOc1ccc(NC(=O)C(C)Sc2nnnn2-c2ccccc2)cc1 (stereo not given),·,-4,23
COc1ccc(S(=O)(=O)Nc2ccc3c(c2)CC(=O)N([C@@H](C)CO)C[C@H](C)[C@@H](CN(C)CC2CC2)O3)cc1,11,0,-4
CC1(C)CC(=O)C=C(Sc2nc3ccccc3o2)C1,87*,77,120*
Cc1ccc(Oc2ncc(C(F)(F)F)cc2Cl)c2c1CCC2,-4,-11,?
Cc1ccnc(NC(c2cccc(Cl)c2)c2ccc3ccc(C)nc3c2O)c1 (stereo not given),·,56,118*
C[C@H](CO)N1C[C@H](C)[C@H](CN(C)Cc2ccc(-c3ccccc3)cc2)Oc2ccc(NS(=O)(=O)c3ccc(F)cc3)cc2CC1=O,-8,0,95*
C=C1CC[C@H]2C(=C)CC[C@@]3(O)C(=C)C(=O)O[C@@H]3[C@@H]12,30,7,110*
O=C(CNS(=O)(=O)c1cc(Cl)ccc1Cl)Nc1cccc([N+](=O)[O-])c1,·,3,22
